PubChem BioAssay AID485346 (Sanford-Burnham Center for Chemical Genomics, 2010)
About 10,000 (3%) of roughly 330,000 compounds were called active. The full list was thinned out, with actives kept by preference. Values without a mark were called inactive.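 The calls were made as follows: active = inhibition of at least 50% at 8 µM in the primary screen; inactive = the rest.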

Each compound was assayed against Protein Mdm4 (Homo sapiens) + E3 ubiquitin-protein ligase Mdm2 (Homo sapiens) (UniProt O15151+Q00987) (assay: inhibitors of human Mdm2-MdmX association, primary screen, cell-based, luminescence, split luciferase, SaOS-2, uHTS (AID 485346)). Conditions: SaOS-2 split-luciferase Mdm2/MdmX complementation, at 8 µM, active compounds read high.
Sequence of Protein Mdm4 (Homo sapiens) + E3 ubiquitin-protein ligase Mdm2 (Homo sapiens) (O15151 whole entry, looked up): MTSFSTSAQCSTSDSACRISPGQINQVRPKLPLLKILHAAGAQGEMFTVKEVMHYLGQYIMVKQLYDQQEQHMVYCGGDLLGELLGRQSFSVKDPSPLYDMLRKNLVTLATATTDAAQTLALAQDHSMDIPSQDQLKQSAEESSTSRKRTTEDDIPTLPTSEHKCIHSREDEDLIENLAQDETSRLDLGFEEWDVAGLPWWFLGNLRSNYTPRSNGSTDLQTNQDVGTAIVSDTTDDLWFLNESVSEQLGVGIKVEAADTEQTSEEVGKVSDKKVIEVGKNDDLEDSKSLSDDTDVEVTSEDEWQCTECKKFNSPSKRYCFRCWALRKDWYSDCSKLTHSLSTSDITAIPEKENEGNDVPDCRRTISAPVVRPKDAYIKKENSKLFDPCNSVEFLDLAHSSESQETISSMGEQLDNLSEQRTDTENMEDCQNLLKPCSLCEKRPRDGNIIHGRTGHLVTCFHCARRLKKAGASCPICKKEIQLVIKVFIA
Sequence of Protein Mdm4 (Homo sapiens) + E3 ubiquitin-protein ligase Mdm2 (Homo sapiens) (Q00987 whole entry, looked up): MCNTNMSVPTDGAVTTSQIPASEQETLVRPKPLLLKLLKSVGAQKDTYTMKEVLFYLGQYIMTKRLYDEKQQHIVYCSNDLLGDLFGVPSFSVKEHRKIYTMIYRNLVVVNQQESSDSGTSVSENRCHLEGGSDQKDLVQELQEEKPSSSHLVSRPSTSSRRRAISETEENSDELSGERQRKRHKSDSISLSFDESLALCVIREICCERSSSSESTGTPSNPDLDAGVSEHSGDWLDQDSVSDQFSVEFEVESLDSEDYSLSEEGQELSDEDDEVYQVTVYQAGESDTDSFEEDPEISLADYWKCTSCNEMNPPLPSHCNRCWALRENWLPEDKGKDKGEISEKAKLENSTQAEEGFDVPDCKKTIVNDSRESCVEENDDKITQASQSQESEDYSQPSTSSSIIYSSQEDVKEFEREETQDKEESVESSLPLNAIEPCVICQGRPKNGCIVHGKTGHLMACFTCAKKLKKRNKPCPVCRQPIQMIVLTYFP

Row | SMILES | inhibition
1 | CC(C)(C)OC(=O)N1CCC(NC(=O)c2[nH]cnc2C(=O)N[C@@H](Cc2ccccc2)C(=O)OCc2ccccc2)CC1 | 65.6% (active)
2 | CC(=O)C1=C(O)C(=O)N(c2ccc(Br)cc2)C1c1ccc([N+](=O)[O-])cc1 (stereo unspecified) | 16.7%
3 | CCCn1c2ccccc2c2cnn(CC(=O)NCCCN3CCCCC3CC)c(=O)c21 (stereo unspecified) | 24%
4 | CCCCOc1ccc(C(=O)N/C(=C/C=C/c2ccccc2)C(=O)N2CCOCC2)cc1 | -5.91%
5 | COC(=O)CCCCCN1C(=O)NC(c2ccc(-c3ccccc3)cc2)C(C(=O)OCc2ccccc2)=C1C (stereo unspecified) | 22.2%
6 | O=C(N[C@H]1C/C=C\C(c2ccc(F)cc2)N(Cc2ccccc2)C(=O)C1)OCC1c2ccccc2-c2ccccc21 (stereo partly specified) | 20.2%
7 | CCn1c(/C=C/Nc2ccccc2)[n+](CC)c2ccc(C(=O)OCC(F)(F)F)cc21 | 50.7% (active)
8 | O=C(NNc1ccccc1Cl)C(O)(c1cccc(C(F)(F)F)c1)c1cccc(C(F)(F)F)c1 | 94.5% (active)
9 | O=C(Nc1ccc2c(c1)OCCO2)c1cnccn1 | -7.26%
10 | Nc1nnc2c(C(F)(F)F)nc3ccccc3n12 | -2.03%
11 | COc1ccc(OCC(=O)NNC(=O)C2CCC2)cc1 | 4.55%
12 | Cc1cccc(C(=O)OC(C)CN2CCN(C)CC2)c1 (stereo unspecified) | 15.4%
13 | CCOc1cc(-c2nc3cc(C)ccn3c2NCC2CCCO2)ccc1O (stereo unspecified) | 22.2%
14 | Cc1c(NC(=O)Nc2ccccc2Cl)sc(=S)n1C | -28%
15 | CCC1=Nc2cc(C(=O)NCCN3CCCC3)ccc2Sc2ccc(C)cc21 | 22.7%
16 | COc1ccccc1N1CCN(C(=O)c2cc(=O)c3cc(C)cc(C)c3o2)CC1 | 63.5% (active)
17 | Cc1ccc(C)c(NC(=O)CN(C)C(=O)c2ccc3ncsc3c2)c1 | 10.9%
18 | Fc1ccccc1/C=C1\CCCC2=C1Nc1ncnn1C2c1ccccc1F (stereo unspecified) | 98.8% (active)
19 | Cc1nc(/N=C(\N)NC(=O)NC2CCCCC2)nc2ccccc12 | 53% (active)
20 | COc1ccc2sc(-c3ccc(S(C)(=O)=O)cc3)c(C#Cc3cncn3C)c2c1 | 69.9% (active)
21 | Cc1ccc(CNC(=O)CCCNC(=O)c2ccc(Cl)cc2)n1C | 22.5%
22 | COC(=O)Cc1[nH]n(-c2nc3ccccc3s2)c(=O)c1C(C)=Nc1ccc(OC)cc1 | 77.3% (active)
23 | c1ccc(CSc2ncnc3c2sc2nc(N4CCOCC4)c4c(c23)CCCC4)cc1 | 2.45%

Row | SMILES | inhibition
24 | COC(=O)C1=C(Nc2ccc(OC)cc2)C=C(C)C(C(=O)OC)C1c1ccc(C)cc1 (stereo unspecified) | 19.4%
25 | Cc1c(NC(=O)CCC2CCCCC2)cc(C(=O)N2CCOCC2)cc1[N+](=O)[O-] | -15.2%
26 | CCN(CC)c1ccc(NC(=O)CCc2nnc3ccc(N4CCCCC4)nn23)c(C)c1 | 15.3%
27 | C[C@@H]1C(c2ccc(F)cc2)=NN(c2ccc(Br)cc2)[C@H]1C(=O)N1CCOC1=O | 9.83%
28 | O=C(CSc1ncn[nH]1)N/N=C/c1ccc(F)cc1 | 1.12%
29 | CC(=O)Nc1ccc(/C=C/C(=O)c2ccccc2)cc1 | -7.03%
30 | COc1cc(N)c(Cl)cc1C(=O)OCC(=O)c1ccc2c(c1)NC(=O)CO2 | 18.8%
31 | O=C(O)CCCCCNc1ncnc2ccc(Br)cc12 | -1.34%
32 | CN(c1ccccc1)S(=O)(=O)c1cc(C(=O)N2CCN(c3ncccn3)CC2)ccc1Cl | 77.3% (active)
33 | O=C1C(C=NCC2CCCO2)=C(O)c2ccccc21 (stereo unspecified) | -17%
34 | Cc1nn2c(NCCN(C)C)c3c(nc2c1-c1ccccc1)CCC3 | 1.13%
35 | C/C=C/C=C/C(=O)OCC(=O)Nc1ccc(Cl)cc1 | 23.8%
36 | COc1cc(C(C(=O)NC2CCCC2)N(Cc2ccccc2)C(=O)c2snc(C(N)=O)c2N)ccc1O (stereo unspecified) | 21.6%
37 | Oc1c(CN2CCN(c3ccc(F)cc3)CC2)cc(Cl)c2cccnc12 | 65% (active)
38 | COC(=O)N(NC(=O)C(O)(C(C)C)C(C)C)c1ccccc1 | -17.3%
39 | C#CCOCCOCCOCCNc1nc(N2CCN(C(=O)CCCCCCCCCCNC(=O)Cn3cc(CCCCCN)nn3)CC2)nc(N2CCN(C(=O)CCCCCCCCCCNC(=O)[C@H](CO)n3cc(CCCSC)nn3)CC2)n1 | 11.3%
40 | Cc1c(C=O)c2ccccn2c1C(=O)c1ccncc1 | 22.9%
41 | Cc1cc(=O)n2nc(N3CCC(C(=O)Nc4c(F)c(F)c(F)c(F)c4F)CC3)sc2n1 | 8.91%
42 | O=[N+]([O-])c1c(NCCO)cc(Sc2nc3ccccc3s2)c2nonc12 | 50.1% (active)
43 | COc1ccc(CCNC(=S)N2CCN(S(=O)(=O)c3ccc(F)cc3)CC2)cc1 | 27.9%
44 | COc1ccc(C2=NN(C(=O)c3cccnc3)C(c3ccccc3)C2)cc1 (stereo unspecified) | 19.9%
45 | CCn1c(SCC(=O)Nc2cc(C)ccc2C)nnc1-c1cnccn1 | -18.6%
46 | Cc1cc(C)nc(NC(=O)c2cccc([N+](=O)[O-])c2)c1 | 1.76%

Row | SMILES | inhibition
47 | CC(C)C(=O)Nc1ccc2oc(=O)ccc2c1 | 3.99%
48 | CCOc1ccc(Nc2nc(Cl)nc(N3CCN(c4ccc(OC)cc4)CC3)n2)cc1 | 7.3%
49 | CNC(=O)C1CC(=O)N(c2ccc(OCC(=O)Nc3ccccc3C)cc2)C1 (stereo unspecified) | 10.1%
50 | COc1cc(/C=N/NC(=O)Nc2ccccc2)ccc1OCCOc1ccccc1C | 63.8% (active)
51 | COc1ccc(C(=O)NN(C)c2nc(-c3ccccc3)cc(C)c2S(C)(=O)=O)cc1 | 2.68%
52 | C=CCn1c(SCc2c(C)noc2C)nc2sc3c(c2c1=O)CCC(C)C3 (stereo unspecified) | 52.5% (active)
53 | COc1ccccc1OCCCC(=O)Nc1ccc2c(c1)OCCO2 | 6.28%
54 | CCCc1nc2oc3c(OCC)ncnc3c2c2c1COC(C)(C)C2 | -1.2%
55 | CN(C)CCCn1c(=O)n(Cc2ccccc2)c(=O)c2c3c(sc21)CCCCC3 | 61.8% (active)
56 | CCOc1cccc(C(=O)Nc2nnc(-c3cccs3)s2)c1 | -36.4%
57 | CCOc1ccc(C(=O)Nc2ccc(CN3CCOCC3)cc2)cc1Cl | -7.17%
58 | Cc1ccc(NC(=O)c2ccc(CSc3ncnc4nc[nH]c34)cc2)c(C)c1 | -2.54%
59 | Cc1cnc(C(=O)OCC(=O)Nc2ccc(Cl)cc2Cl)cn1 | 21.4%
60 | CCN(CC)CCn1cnc2c1c(=O)[nH]c(=O)n2Cc1ccccc1 | 14.5%
61 | NC(=O)CCC(NS(=O)(=O)c1ccc(Cl)cc1)C(=O)NCc1ccccc1Cl (stereo unspecified) | 20.8%
62 | Cc1oc2cc([N+](=O)[O-])c(O)c([N+](=O)[O-])c2c1C(=O)c1ccc(Br)cc1 | -16.1%
63 | Cc1ccc(N(Cc2cc3ccccc3[nH]c2=O)C(=O)c2cccs2)cc1 | -12.3%
64 | Cc1cccc(NC(=O)NC(=S)NC(=O)c2ccccc2)c1 | -38.5%
65 | Cc1ccc(C(=O)NNC(=O)c2ccc3c(c2)OCCO3)cc1 | -59.9%
66 | Cc1cccc(C(=O)OC(C)C(=O)NC2CCCc3ccccc32)c1O (stereo unspecified) | 28.3%
67 | Cc1c(Br)c([N+](=O)[O-])nn1C(C)C(=O)Nc1nccs1 (stereo unspecified) | 9.97%
68 | C=CCNc1cnn(-c2ccc(C)cc2)c(=O)c1Cl | -8.88%
69 | COc1ccccc1NC(=O)c1cc(Cl)nc2ccccc12 | -6.72%

Row | SMILES | inhibition
70 | COc1ccc2sc(-c3ccccc3OC)c(-c3ccc(OCCN4CCCC4)cc3)c2c1 | 73.2% (active)
71 | COc1ccc(C/C(C)=N/NC(=O)c2ccncc2)cc1 | -14.9%
72 | CC(=O)Nc1ccc(C(=O)/C=C/c2ccc[nH]2)cc1 | 1.87%
73 | COc1ccccc1C(=O)NC(=S)Nc1ccccc1N1CCCCC1 | 30%
74 | Cc1cccc(C(=O)NCC(=O)OCC(=O)N2CC3(C)CC2CC(C)(C)C3)c1 (stereo unspecified) | -13.6%
75 | CC(=O)CCS(=O)(=O)c1ccc(C)c(C)c1 | 2.16%
76 | CN(C)c1ccc(C=NCCc2ccc(S(N)(=O)=O)cc2)cc1 | 5.89%
77 | COc1cccc(NC(=O)[C@H](Cc2c[nH]c3ccccc23)NC(=O)[C@@H]2Cc3ccccc3CN2)c1 | 94.4% (active)
78 | Cc1nc2ccccc2nc1N/N=C/c1ccc(O)cc1O | 77.6% (active)
79 | COc1cnc(-c2ccccn2)nc1Oc1ccc(C(C)(C)C)cc1 | 37.6%
80 | O=C(/C=C/c1ccc(Cl)cc1Cl)c1cccnc1 | 17.5%
81 | Cc1nnc(NC(=O)Nc2ccc(Cl)c(Cl)c2)s1 | 95.2% (active)
82 | CCOc1cc(N2CCOCC2)c(OCC)cc1NC(=O)COc1cccc2cccnc12 | 90.6% (active)
83 | COc1cc(OC)cc(C(=O)NC(=S)N2CCN(c3ccc(C(F)(F)F)cc3[N+](=O)[O-])CC2)c1 | 17.3%
84 | CN(CC(=O)Nc1c(Cl)cccc1Cl)C(=O)c1ccncc1 | 19.3%
85 | COc1ccc(S(=O)(=O)N(CC(=O)NCc2ccco2)c2ccc(F)cc2)cc1 | 10.5%
86 | COC(=O)c1ccc(/C=N/OCC(=O)Nc2cc(F)ccc2F)cc1 | -13.4%
87 | COc1ccc2sc(-c3ccc(S(C)(=O)=O)cc3)c(-c3ccc(C(N)=O)cc3)c2c1 | 12%
88 | Cc1ccc(S(=O)(=O)N(C)CC(=O)NCCc2c[nH]c3ccccc23)cc1 | 6.29%
89 | CC(=O)c1ccc(Oc2cc(C)nc(-n3nc(C)cc3C)n2)cc1 | 59.2% (active)
90 | COc1cc(OC)cc(C(=O)NC2CCN(C(=O)N3c4ccccc4Sc4ccccc43)CC2)c1 | 9.25%
91 | COc1ccc2[nH]c3c(c2c1)CCN1C(=O)C(CC(=O)NCCCN(C)C)C[C@H](C(=O)N2CCOCC2)[C@@]31CCC1CCCC1 (stereo partly specified) | -3.6%
